Experimental data from ChEMBL document CHEMBL4296182, “CO-ADD screening of NIH NCI Diversity Set V”.
For part of these data: Entries with a potency or affinity are not part of this list.

Legend:
Staphylococcus aureus = assay: Antibacterial activity against Staphylococcus aureus MRSA ATCC 43300 (CO-ADD:GP_020); MIC in CAMBH media using NBS plates, by Resazurin F(560/590); format: functional; conditions: Concentration 20 uM, ASSAY_TEST Inhibition of Bacterial Growth, detection method Resazurin, Fluorescence (ex560/em590), MEDIA CAMHB, plate type 384well, CORNING #3640, time 18 hr
Acinetobacter baumannii = assay: Antibacterial activity against Acinetobacter baumannii ATCC 19606 (CO-ADD:GN_034); MIC in CAMBH media using NBS plates, by Resazurin F(560/590); format: functional; conditions: Concentration 20 uM, ASSAY_TEST Inhibition of Bacterial Growth, detection method Resazurin, Fluorescence (ex560/em590), MEDIA CAMHB, plate type 384well, CORNING #3640, time 18 hr
Escherichia coli = assay: Antibacterial activity against Escherichia coli ATCC 25922 (CO-ADD:GN_001); MIC in CAMBH media using NBS plates, by Resazurin F(560/590); format: functional; conditions: Concentration 20 uM, ASSAY_TEST Inhibition of Bacterial Growth, detection method Resazurin, Fluorescence (ex560/em590), MEDIA CAMHB, plate type 384well, CORNING #3640, time 18 hr
Klebsiella pneumoniae = conditions: Concentration 20 uM; ASSAY_TEST Inhibition of Bacterial Growth; detection method Absorption (OD600); MEDIA CAMHB; plate type 384well; NBS; CORNING #3640; time 18 hr
Candida albicans = conditions: 20 µM
Cryptococcus neoformans = conditions: Concentration 20 uM; ASSAY_TEST Inhibition of Fungal Growth; detection method Resazurin; Absorption (OD600-OD570); plate type 384well; NBS; CORNING #3640

With `COc1cccc(OCC(O)CN2CCN(c3ccccc3)CC2)c1` (stereo not given) the Inhibition (Staphylococcus aureus) was 10.13%, the Inhibition (Acinetobacter baumannii) was -11.48% and the Inhibition (Escherichia coli) was -4.05%. It also gave an Inhibition (Klebsiella pneumoniae) of 23.2%, an Inhibition (Candida albicans) of -2.19% and an Inhibition (Cryptococcus neoformans) of -13.63%.

`CC(=O)NCC(=O)O.CN(C)CCC1c2ccc(Cl)cc2CCc2cccnc21` (stereo not given) [CLOSIRAMINE ACETURATE] was tested, and the Inhibition (Staphylococcus aureus) was 15.26%, the Inhibition (Acinetobacter baumannii) was -11.76% and the Inhibition (Escherichia coli) was 19.15%. For the same compound, the Inhibition (Klebsiella pneumoniae) was 8.33%, the Inhibition (Candida albicans) was -2.05% and the Inhibition (Cryptococcus neoformans) was -9.31%.

`COC(=O)c1ccc(C(=O)OC)c(O)n1` was tested, and the Inhibition (Staphylococcus aureus) was 3.27%, the Inhibition (Acinetobacter baumannii) was 9.07% and the Inhibition (Escherichia coli) was 2.76%. It also gave an Inhibition (Klebsiella pneumoniae) of 7.35%, an Inhibition (Candida albicans) of 0.7% and an Inhibition (Cryptococcus neoformans) of -5.98%.

`S=C1N(c2ccccc2)CN(C2CCCCC2)CN1c1ccccc1` showed an Inhibition (Staphylococcus aureus) of 0.84%, an Inhibition (Acinetobacter baumannii) of 12.71% and an Inhibition (Escherichia coli) of -2.84%. It also gave an Inhibition (Klebsiella pneumoniae) of 1.62%, an Inhibition (Candida albicans) of 3.07% and an Inhibition (Cryptococcus neoformans) of -5.37%.

With `CCOC(=O)c1cnc(SCC)nc1O` the Inhibition (Staphylococcus aureus) was 11.19%, the Inhibition (Acinetobacter baumannii) was -12.25% and the Inhibition (Escherichia coli) was 0.66%. The Inhibition (Klebsiella pneumoniae) was 10.25%, the Inhibition (Candida albicans) was 0.68% and the Inhibition (Cryptococcus neoformans) was -8.17%.

`CCOc1ccc(S(=O)(=O)c2ccc(C)cc2)c2c1no[n+]2[O-]` was tested, and the Inhibition (Staphylococcus aureus) was 12.11%, the Inhibition (Acinetobacter baumannii) was 5.81% and the Inhibition (Escherichia coli) was 11.8%. For the same compound, the Inhibition (Klebsiella pneumoniae) was 9.49%, the Inhibition (Candida albicans) was 1.5% and the Inhibition (Cryptococcus neoformans) was -13.62%.

Compound `O=C1c2ccccc2C(=O)N1c1nc[nH]n1` has an Inhibition (Staphylococcus aureus) of 4.45%, an Inhibition (Acinetobacter baumannii) of -18.59% and an Inhibition (Escherichia coli) of 12.38%. For the same compound, the Inhibition (Klebsiella pneumoniae) was 0.02%, the Inhibition (Candida albicans) was -0.21% and the Inhibition (Cryptococcus neoformans) was -4.67%.

With `Oc1cccc2cnccc12` the Inhibition (Staphylococcus aureus) was -5.81%, the Inhibition (Acinetobacter baumannii) was 3.26% and the Inhibition (Escherichia coli) was 3.71%. It also gave an Inhibition (Klebsiella pneumoniae) of 12.61%, an Inhibition (Candida albicans) of 1% and an Inhibition (Cryptococcus neoformans) of 3.35%.

In the case of `O=C(O)/C(=C/c1ccccc1)c1ccccc1`, the Inhibition (Staphylococcus aureus) is reported as 7.86%, the Inhibition (Acinetobacter baumannii) is reported as -10.93% and the Inhibition (Escherichia coli) is reported as 11.66%. It also gave an Inhibition (Klebsiella pneumoniae) of 8.35%, an Inhibition (Candida albicans) of 8.14% and an Inhibition (Cryptococcus neoformans) of -16.02%.

`CN(C)c1ccc(/C=N/NC(=O)c2cnc3ccccc3c2)cc1` was tested, and the Inhibition (Staphylococcus aureus) was 17.84%, the Inhibition (Acinetobacter baumannii) was 9.63% and the Inhibition (Escherichia coli) was 3.71%. It also gave an Inhibition (Klebsiella pneumoniae) of 14.91%, an Inhibition (Candida albicans) of 2.44% and an Inhibition (Cryptococcus neoformans) of 3.68%.

`CC(C)(C)C(=O)/C=C/c1ccc(Oc2ccccc2)cc1` showed an Inhibition (Staphylococcus aureus) of 7.11%, an Inhibition (Acinetobacter baumannii) of -6.09% and an Inhibition (Escherichia coli) of -4.94%. It also gave an Inhibition (Klebsiella pneumoniae) of 20.89%, an Inhibition (Candida albicans) of 4.03% and an Inhibition (Cryptococcus neoformans) of -10.02%.

`O=C(O)CCN1c2ccccc2Sc2ccccc21` was tested, and the Inhibition (Staphylococcus aureus) was 8.2%, the Inhibition (Acinetobacter baumannii) was -9.93% and the Inhibition (Escherichia coli) was 16.66%. For the same compound, the Inhibition (Klebsiella pneumoniae) was 14.48%, the Inhibition (Candida albicans) was 16.7% and the Inhibition (Cryptococcus neoformans) was -15.83%.

Compound `Cc1cc2c(cc1C)N(C(=O)CCl)CC(=O)N2` has an Inhibition (Staphylococcus aureus) of -15.91%, an Inhibition (Acinetobacter baumannii) of -11.28% and an Inhibition (Escherichia coli) of 5.03%. The Inhibition (Klebsiella pneumoniae) was 7.32%, the Inhibition (Candida albicans) was 2.46% and the Inhibition (Cryptococcus neoformans) was -7.55%.

In the case of `Cc1cc(O)c(C(C)C)cc1NC(=O)Nc1cccc2ccccc12`, the Inhibition (Staphylococcus aureus) is reported as -3.74%, the Inhibition (Acinetobacter baumannii) is reported as -15.42% and the Inhibition (Escherichia coli) is reported as 2.96%. It also gave an Inhibition (Klebsiella pneumoniae) of 4.38%, an Inhibition (Candida albicans) of 8.57% and an Inhibition (Cryptococcus neoformans) of -2.63%.

`CNc1nc(SC)n(C)c(=O)c1N=O` showed an Inhibition (Staphylococcus aureus) of 10.57%, an Inhibition (Acinetobacter baumannii) of -4.07% and an Inhibition (Escherichia coli) of 13.38%. It also gave an Inhibition (Klebsiella pneumoniae) of 9.07%, an Inhibition (Candida albicans) of -3.41% and an Inhibition (Cryptococcus neoformans) of -15.4%.

In the case of `C=CCc1ccccc1OCC(=O)O`, the Inhibition (Staphylococcus aureus) is reported as 3.16%, the Inhibition (Acinetobacter baumannii) is reported as -9.95% and the Inhibition (Escherichia coli) is reported as 10.02%. For the same compound, the Inhibition (Klebsiella pneumoniae) was 15.59%, the Inhibition (Candida albicans) was 5.01% and the Inhibition (Cryptococcus neoformans) was 1.51%.

`CN(C)N1C(=O)c2c(Cl)c(Cl)c(Cl)c(Cl)c2C1=O` was tested, and the Inhibition (Staphylococcus aureus) was 2.83%, the Inhibition (Acinetobacter baumannii) was 0.5% and the Inhibition (Escherichia coli) was 6.02%. For the same compound, the Inhibition (Klebsiella pneumoniae) was 6.84%, the Inhibition (Candida albicans) was 1.54% and the Inhibition (Cryptococcus neoformans) was 46.33%.

With `O=S(=O)(O)c1ccc2c(c1)C(C(Cl)(Cl)Cl)OC(C(Cl)(Cl)Cl)O2` (stereo not given) the Inhibition (Staphylococcus aureus) was 10.71%, the Inhibition (Acinetobacter baumannii) was -8.34% and the Inhibition (Escherichia coli) was 18.82%. It also gave an Inhibition (Klebsiella pneumoniae) of 1.9%, an Inhibition (Candida albicans) of -0.48% and an Inhibition (Cryptococcus neoformans) of -7.32%.

Work on `O=c1[nH]nc(-c2cc(-c3ccccc3)nc3ccccc23)o1` yielded an Inhibition (Staphylococcus aureus) of 7.26%, an Inhibition (Acinetobacter baumannii) of -11.03% and an Inhibition (Escherichia coli) of 4.61%. It also gave an Inhibition (Klebsiella pneumoniae) of 4.91%, an Inhibition (Candida albicans) of 0.17% and an Inhibition (Cryptococcus neoformans) of -2.09%.

`CCNC(=O)Oc1cccnc1O` gave an Inhibition (Staphylococcus aureus) of 2.22%, an Inhibition (Acinetobacter baumannii) of -10.2% and an Inhibition (Escherichia coli) of 11.39%. For the same compound, the Inhibition (Klebsiella pneumoniae) was 5.97%, the Inhibition (Candida albicans) was 1.04% and the Inhibition (Cryptococcus neoformans) was -16.02%.

For `c1ccc(Sc2ncccn2)nc1`, the Inhibition (Staphylococcus aureus) was 20.57%, the Inhibition (Acinetobacter baumannii) was -8.37% and the Inhibition (Escherichia coli) was 7.64%. The Inhibition (Klebsiella pneumoniae) was 5.74%, the Inhibition (Candida albicans) was 3.74% and the Inhibition (Cryptococcus neoformans) was -10.47%.

In the case of `O=C1/C(=N\c2cccc(Cl)c2)CC(c2ccc(Cl)cc2)N1c1cccc(Cl)c1` (stereo not given), the Inhibition (Staphylococcus aureus) is reported as 20.38%, the Inhibition (Acinetobacter baumannii) is reported as -11.7% and the Inhibition (Escherichia coli) is reported as 10.42%. It also gave an Inhibition (Klebsiella pneumoniae) of 18.13%, an Inhibition (Candida albicans) of -2.19% and an Inhibition (Cryptococcus neoformans) of -8.61%.

For `CC(C)N(C(=O)c1cccc([N+](=O)[O-])c1)C(C)C`, the Inhibition (Staphylococcus aureus) was 9.59%, the Inhibition (Acinetobacter baumannii) was -13.76% and the Inhibition (Escherichia coli) was 4.26%. It also gave an Inhibition (Klebsiella pneumoniae) of 0.52%, an Inhibition (Candida albicans) of 0.26% and an Inhibition (Cryptococcus neoformans) of -4.03%.

Compound `COc1ccc2c3c([nH]c2c1)[C@H]1C[C@H]2[C@H](C[C@@H](O)[C@H](OC)[C@H]2C(=O)O)CN1CC3` has an Inhibition (Staphylococcus aureus) of 6.35%, an Inhibition (Acinetobacter baumannii) of 2.79% and an Inhibition (Escherichia coli) of -2.06%. The Inhibition (Klebsiella pneumoniae) was 4.58%, the Inhibition (Candida albicans) was -1.6% and the Inhibition (Cryptococcus neoformans) was -3.05%.

Work on `Cc1ccc(C(=N)Nc2ccccc2)cc1` yielded an Inhibition (Staphylococcus aureus) of 11.04%, an Inhibition (Acinetobacter baumannii) of 15.63% and an Inhibition (Escherichia coli) of 1.43%. The Inhibition (Klebsiella pneumoniae) was 18.31%, the Inhibition (Candida albicans) was 3.37% and the Inhibition (Cryptococcus neoformans) was -4.07%.
